Where a name gives a salt, the structure may show the parent alone. ± gives the standard deviation of the averaged measurements.
Key:
Test in all cases: growth (OD600 after 10 h); higher = more growth (less inhibition)
[1] = test system: E. coli TESEC Alr+ wild-type control; details: compound 0.1 mM; raw OD600 reference: median of DMSO wells 0.241, cell-free background 0.041
Description: (§1)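 TESEC Mtb Alr E. coli, or the Alr+ wild-type control, in 384-well plates with Prestwick library compounds at 0.1 mM and 1% DMSO, across arabinose induction levels of 1E3 to 1E7 nM. Growth is read as OD600 after 10 h at 37 °C in triplicate biological replicates.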

E. coli TESEC Mtb Alr [2] = details: compound 0.1 mM
Description: as §1

E. coli TESEC Mtb Asd = details: compound 0.1 mM
Description: (§2)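 TESEC E. coli strains in which the native enzyme is deleted and replaced by arabinose-inducible Mtb Asd, DapB, CysH or TrpD, each grown in its selective medium. Strains were screened against the Prestwick library at 0.1 mM and 1% DMSO in 384-well format at low and high arabinose induction. Growth is read as OD600 after 10 h in triplicate.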

E. coli TESEC Mtb DapB = details: compound 0.1 mM
Description: as §2

E. coli TESEC Mtb Alr [3] = details: compound 0.1 mM; remark: listed apart in the source
Description: (§3)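 TESEC Mtb Alr E. coli (ΔaraC ΔtolC ΔentC Δalr ΔdadX, arabinose-inducible Mtb Alr) or the Alr+ wild-type control strain, grown in defined M9-fructose medium without D-alanine in 96-well plates with Prestwick library compounds at 0.1 mM and 1% DMSO. Low Alr induction is 0.1 µM arabinose and high induction is 10 mM arabinose.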

[4] = test system: E. coli TESEC Alr+ wild-type control; details: compound 0.1 mM; raw OD600 reference: median of DMSO wells 0.49, cell-free background 0.052
Description: as §3

[5] = arabinose 1000 nM, raw OD600 reference: median of DMSO wells 0.294, cell-free background 0.041
[6] = arabinose 10000 nM, raw OD600 reference: median of DMSO wells 0.264, cell-free background 0.041
[7] = arabinose 100000 nM, raw OD600 reference: median of DMSO wells 0.201, cell-free background 0.041
[8] = arabinose 1000000 nM, raw OD600 reference: median of DMSO wells 0.193, cell-free background 0.041
[9] = arabinose 10000000 nM, raw OD600 reference: median of DMSO wells 0.146, cell-free background 0.041
[10] = arabinose induction (level): High, raw OD600 reference: median of DMSO wells 0.331, cell-free background 0.041
[11] = arabinose induction (level): Low, raw OD600 reference: median of DMSO wells 0.417, cell-free background 0.041
[12] = arabinose induction (level): High, raw OD600 reference: median of DMSO wells […], cell-free background 0.041
[13] = arabinose induction (level): Low, raw OD600 reference: median of DMSO wells 0.227, cell-free background 0.041
[14] = arabinose 100 nM, raw OD600 reference: median of DMSO wells 0.413, cell-free background 0.052
[15] = arabinose 10000000 nM, raw OD600 reference: median of DMSO wells […], cell-free background 0.052

Compound | growth [1] | growth (E. coli TESEC Mtb Alr [2]; [5]) | growth (E. coli TESEC Mtb Alr [2]; [6]) | growth (E. coli TESEC Mtb Alr [2]; [7]) | growth (E. coli TESEC Mtb Alr [2]; [8]) | growth (E. coli TESEC Mtb Alr [2]; [9]) | growth (E. coli TESEC Mtb Asd; [10]) | growth (E. coli TESEC Mtb Asd; [11]) | growth (E. coli TESEC Mtb DapB; [12]) | growth (E. coli TESEC Mtb DapB; [13]) | growth (E. coli TESEC Mtb Alr [3]; [14]) | growth (E. coli TESEC Mtb Alr [3]; [15]) | growth [4]
Cc1onc(-c2ccccc2)c1-c1ccc(S(N)(=O)=O)cc1 [Valdecoxib] | 0.124 ± 0.0019 | 0.173 ± 0.0027 | 0.216 ± 0.029 | 0.148 ± 0.0053 | 0.0949 ± 0.0023 | 0.122 ± 0.0014 | 0.196 ± 0.038 | 0.245 ± 0.045 | 0.178 ± 0.015 | 0.229 ± 0.022 | 0.4007 ± 0.0035 | 0.198 ± 0.016 | 
CN(C)CCC(c1ccccc1)c1ccccn1 (stereo not given) [Pheniramine maleate] | 0.241 ± 0.014 | 0.289 ± 0.0087 | 0.242 ± 0.0091 | 0.191 ± 0.0028 | 0.162 ± 0.0033 | 0.14 ± 0.0047 | 0.248 ± 0.064 | 0.408 ± 0.014 | 0.201 ± 0.022 | 0.213 ± 0.019 | 0.41 ± 0.006 | 0.345 ± 0.015 | 
C=CCSCC1Nc2cc(Cl)c(S(N)(=O)=O)cc2S(=O)(=O)N1 (stereo not given) [Althiazide] | 0.244 ± 0.006 | 0.301 ± 0.019 | 0.2578 ± 0.0023 | 0.219 ± 0.016 | 0.183 ± 0.011 | 0.141 ± 0.0034 | 0.261 ± 0.052 | 0.441 ± 0.019 | 0.209 ± 0.0088 | 0.242 ± 0.018 | 0.383 ± 0.006 | 0.326 ± 0.012 | 
CC(C)/N=c1\cc2n(-c3ccc(Cl)cc3)c3ccccc3nc-2cc1Nc1ccc(Cl)cc1 [Clofazimine] | 0.158 ± 0.004 | 0.231 ± 0.016 | 0.154 ± 0.037 | 0.225 ± 0.023 | 0.0638 ± 0.0033 | 0.168 ± 0.013 | 0.247 ± 0.053 | 0.337 ± 0.11 | 0.248 ± 0.023 | 0.261 ± 0.012 | 0.395 ± 0.031 | 0.06873 ± 0.00031 | 
Cn1c(=O)c2c(ncn2CC2OCCO2)n(C)c1=O [Doxofylline] | 0.248 ± 0.0076 | 0.302 ± 0.015 | 0.259 ± 0.01 | 0.197 ± 0.017 | 0.179 ± 0.011 | 0.158 ± 0.0092 | 0.476 ± 0.018 | 0.469 ± 0.035 | 0.1957 ± 0.00055 | 0.238 ± 0.0011 | 0.408 ± 0.0051 | 0.334 ± 0.01 | 
CCN(CC)CCNC(=O)c1cc(Br)c(N)cc1OC [Bromopride] | 0.243 ± 0.025 | 0.312 ± 0.011 | 0.256 ± 0.0069 | 0.196 ± 0.0058 | 0.181 ± 0.006 | 0.1557 ± 0.00098 | 0.467 ± 0.025 | 0.4797 ± 0.0047 | 0.196 ± 0.014 | 0.256 ± 0.033 | 0.4074 ± 0.0017 | 0.316 ± 0.022 | 
COc1ccc2c(c1)N(C[C@H](C)CN(C)C)c1ccccc1S2 [Methotrimeprazine maleat salt] | 0.187 ± 0.0042 | 0.25 ± 0.015 | 0.274 ± 0.015 | 0.2 ± 0.0049 | 0.139 ± 0.0095 | 0.179 ± 0.002 | 0.131 ± 0.0046 | 0.2312 ± 0.0023 | 0.1934 ± 0.0013 | 0.211 ± 0.012 | 0.402 ± 0.0072 | 0.282 ± 0.02 | 
CC(C)(C)NCC(O)c1ccc(O)c(CO)c1 (stereo not given) [Salbutamol] | 0.241 ± 0.0029 | 0.285 ± 0.015 | 0.271 ± 0.0082 | 0.192 ± 0.0026 | 0.183 ± 0.0057 | 0.137 ± 0.0049 | 0.318 ± 0.067 | 0.436 ± 0.032 | 0.215 ± 0.015 | 0.233 ± 0.028 | 0.43 ± 0.0098 | 0.383 ± 0.017 | 
CCN(CC)CCOC(=O)c1ccc(N)cc1 [Procaine hydrochloride] | 0.254 ± 0.0063 | 0.254 ± 0.065 | 0.273 ± 0.0077 | 0.2 ± 0.034 | 0.193 ± 0.0097 | 0.146 ± 0.0049 | 0.339 ± 0.035 | 0.384 ± 0.038 | 0.203 ± 0.026 | 0.251 ± 0.046 | 0.412 ± 0.0056 | 0.259 ± 0.17 | 
CO[C@@]1(NC(=O)C2SC(=C(C(N)=O)C(=O)O)S2)C(=O)N2C(C(=O)O)=C(CSc3nnnn3C)CS[C@@H]21 (stereo not given in full) [Cefotetan] | 0.03883 ± 0.00012 | 0.0383 ± 0.0011 | 0.04147 ± 0.00015 | 0.03763 ± 0.00032 | 0.0413 ± 0.00026 | 0.03917 ± 5.8e-05 | 0.0535 ± 0.0059 | 0.048 ± 0.0045 | 0.0527 ± 0.0035 | 0.0511 ± 0.01 | 0.0461 ± 0.00061 | 0.0531 ± 0.0051 | 
CCC1(C)CC(=O)NC1=O (stereo not given) [Ethosuximide] | 0.2481 ± 0.002 | 0.287 ± 0.014 | 0.267 ± 0.0062 | 0.219 ± 0.016 | 0.1876 ± 0.0001 | 0.141 ± 0.003 | 0.38 ± 0.03 | 0.417 ± 0.026 | 0.1866 ± 0.0016 | 0.245 ± 0.052 | 0.4152 ± 0.0041 | 0.368 ± 0.019 | 
CS(=O)(=O)c1ccc([C@@H](O)[C@@H](CF)NC(=O)C(Cl)Cl)cc1 [Florfenicol] | 0.0412 ± 0.0009 | 0.0406 ± 0.00059 | 0.0395 ± 0.0002 | 0.04123 ± 0.0004 | 0.03917 ± 0.00012 | 0.0409 ± 0.00017 | 0.054 ± 0.0047 | 0.0538 ± 0.0014 | 0.0485 ± 0.0014 | 0.0488 ± 0.001 | 0.05607 ± 0.00047 | 0.0524 ± 0.0018 | 
C[C@H](CCC(=O)O)[C@H]1CC[C@H]2[C@@H]3CC[C@@H]4C[C@H](O)CC[C@]4(C)[C@H]3CC[C@]12C [Lithocholic acid] | 0.255 ± 0.011 | 0.312 ± 0.011 | 0.266 ± 0.0075 | 0.207 ± 0.012 | 0.169 ± 0.0078 | 0.173 ± 0.0071 | 0.462 ± 0.008 | 0.404 ± 0.022 | 0.214 ± 0.011 | 0.229 ± 0.021 | 0.325 ± 0.037 | 0.3 ± 0.017 | 
C=C1C[C@H]2[C@@H]3C=C(C)C4=CC(=O)CC[C@]4(C)[C@H]3CC[C@]2(C)[C@@]1(OC(C)=O)C(C)=O [Melengestrol acetate] | 0.20603 ± 0.00015 | 0.281 ± 0.013 | 0.295 ± 0.011 | 0.166 ± 0.0027 | 0.176 ± 0.0085 | 0.148 ± 0.0027 | 0.213 ± 0.071 | 0.343 ± 0.11 |  |  | 0.3558 ± 0.0033 | 0.142 ± 0.053 | 0.205 ± 0.053
CC(CN(C)C)CN1c2ccccc2Sc2ccccc21 (stereo not given) [Trimeprazine tartrate] | 0.184 ± 0.019 | 0.221 ± 0.019 | 0.255 ± 0.0092 | 0.189 ± 0.012 | 0.129 ± 0.0014 | 0.168 ± 0.0079 | 0.175 ± 0.028 | 0.323 ± 0.07 |  |  | 0.392 ± 0.0092 | 0.298 ± 0.018 | 0.526 ± 0.013
CCOC(=O)[C@H](CCc1ccccc1)N[C@@H](C)C(=O)N1Cc2ccccc2C[C@H]1C(=O)O [Quinapril HCl] | 0.218 ± 0.012 | 0.29 ± 0.0069 | 0.2807 ± 0.0024 | 0.155 ± 0.012 | 0.21 ± 0.0061 | 0.144 ± 0.0052 | 0.246 ± 0.03 | 0.403 ± 0.052 |  |  | 0.384 ± 0.015 | 0.309 ± 0.011 | 0.477 ± 0.15
Cc1ncc(CO)c(CO)c1O [Pyridoxine hydrochloride] | 0.258 ± 0.0075 | 0.302 ± 0.013 | 0.2532 ± 0.0016 | 0.238 ± 0.034 | 0.174 ± 0.0032 | 0.168 ± 0.017 | 0.344 ± 0.1 | 0.37 ± 0.022 |  |  | 0.428 ± 0.0097 | 0.32 ± 0.013 | 0.544 ± 0.025

Source: the supplement of paper PMC9262897, “Low-cost anti-mycobacterial drug discovery using engineered E. coli” (Nature Communications, 2022)
